Most compounds without a hit are left out; they make up all but 10% or so of the library.
HP1b chromo inh: inhibitors of HP1-beta chromodomain binding to methylated histone tails | P83916 | AlphaScreen HP1-beta / biotin-H3K9me3 peptide binding | Potency, µM (doses to about 114 µM), for inactives: top-dose activity change, negative = inhibition, most hits filed as inhibitors | 390,000 compounds, 0.56% hits | AID 540317; also: potency is read from the fitted curve at half-maximal effect; nearly all actives have a fitted effect of over 70% in size
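Compound inhibition of the preformed complex between 50 nM HP1-beta and 50 nM biotinylated H3K9me3 peptide was read by AlphaScreen. Buffer was PBS pH 7.4 with 0.01% Tween-20. Incubations ran 30 min at room temperature, with 10 ug/mL donor/acceptor beads.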
JMJD2A Tudor inh: JMJD2A Tudor domain (human) inhibition; 390,000 compounds, 4.4% hits; AlphaScreen JMJD2A-Tudor / H3K4me3 peptide binding; O75164; AID 504339; Potency, µM (highest dose often 114 µM), without a hit: at the highest dose activity change, negative = inhibition, actives largely listed as inhibitors; also: potency is read from the fitted curve at half-maximal effect; % is scaled to controls: 0 for no effect and ±100 for the full control effect; nearly all actives have a fitted effect of over 50% in size
Target sequence (O75164 whole entry, looked up, the tested form may be a part): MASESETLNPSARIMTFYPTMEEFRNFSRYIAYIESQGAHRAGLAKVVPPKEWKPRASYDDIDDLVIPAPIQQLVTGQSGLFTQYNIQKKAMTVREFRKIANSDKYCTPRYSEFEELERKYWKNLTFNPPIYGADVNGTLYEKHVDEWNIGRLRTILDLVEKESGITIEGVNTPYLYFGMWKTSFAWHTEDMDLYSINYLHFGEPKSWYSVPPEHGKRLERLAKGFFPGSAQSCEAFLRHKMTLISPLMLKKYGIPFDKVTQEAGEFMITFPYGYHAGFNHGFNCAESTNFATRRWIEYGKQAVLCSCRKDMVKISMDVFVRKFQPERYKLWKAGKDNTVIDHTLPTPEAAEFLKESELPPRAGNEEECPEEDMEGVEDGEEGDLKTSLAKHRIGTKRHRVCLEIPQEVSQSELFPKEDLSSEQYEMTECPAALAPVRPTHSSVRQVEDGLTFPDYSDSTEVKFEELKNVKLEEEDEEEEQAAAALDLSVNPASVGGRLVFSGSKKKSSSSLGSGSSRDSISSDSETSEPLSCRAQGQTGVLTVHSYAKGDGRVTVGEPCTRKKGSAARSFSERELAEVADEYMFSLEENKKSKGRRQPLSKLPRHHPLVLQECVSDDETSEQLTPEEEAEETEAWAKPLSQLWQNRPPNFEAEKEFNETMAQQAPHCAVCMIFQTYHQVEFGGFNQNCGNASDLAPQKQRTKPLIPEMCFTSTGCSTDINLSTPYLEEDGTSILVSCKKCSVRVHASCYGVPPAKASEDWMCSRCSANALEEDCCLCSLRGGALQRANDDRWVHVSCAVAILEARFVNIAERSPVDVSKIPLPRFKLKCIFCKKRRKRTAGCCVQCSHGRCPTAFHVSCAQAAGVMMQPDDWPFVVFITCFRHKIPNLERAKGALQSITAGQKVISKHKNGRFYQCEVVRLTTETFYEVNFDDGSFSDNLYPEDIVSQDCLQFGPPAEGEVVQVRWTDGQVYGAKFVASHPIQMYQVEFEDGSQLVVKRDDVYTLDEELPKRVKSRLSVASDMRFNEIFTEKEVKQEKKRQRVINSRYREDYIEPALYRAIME
Six1-Eya2 inh: Six1/Eya2 interaction inhibition. AID 651725. Q15475+O00167. AlphaScreen GST-Six1/His-Eya2 binding, biochemical; hits give low values. activity change, % (concentration not given with the values). 360,000 compounds, 0.56% hits; in the data active = activity change below about -65%; inconclusive = mostly about -30% to -63%; also: % is scaled to controls: 0 for no effect and ±100 for the full control effect
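AlphaScreen with GST-Six1 and His-Eya2 (5X mix: 250 nM and 500 nM), glutathione donor and nickel acceptor beads; buffer 50 mM Tris pH 8.0, 300 mM NaCl, 1 mM TCEP; 1 h at 37 C in the dark.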
G9a block: G9a (human) methyltransferase inhibition | G9a H3K9 monomethylation, AlphaScreen, 2 h | Potency, µM (doses to about 102 µM), for inactives: top-dose activity, negative = inhibition, actives largely listed as inhibitors | 350,000 compounds, 8.8% hits | AID 504332; also: potency is read from the fitted curve at half-maximal effect; % is scaled to controls: 0 for no effect and ±100 for the full control effect; nearly all actives have a fitted effect of over 75% in size
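Enzyme 20 nM + cpd, 15 min RT; add b-H3K9 pep 500 nM / SAM 20 uM; 2 h RT; anti-H3K9me1 Ab 0.5 ug/mL + SA donor / anti-rabbit acceptor beads 20 ug/mL each, 10 min; AlphaScreen read.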
CtBP-E1A inh: inhibitors of CtBP/E1A interaction | AlphaScreen GST-E1A/His-CtBP binding, 1536-well; hits give low values | activity change, % (no concentration beside the values) | 340,000 compounds, 0.49% hits; in the data active = activity change below about -65%; inconclusive = mostly about -30% to -63%; also: % is scaled to controls: 0 for no effect and ±100 for the full control effect
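GST-E1A and His-tagged CtBP (125 nM each as 5X stock) were preincubated with pin-transferred compound for 2 h at 37 °C in the dark, then glutathione donor and nickel acceptor beads were added for 1 h before AlphaScreen reading.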
BAZ2B block: BAZ2B (human) inhibition; AlphaScreen BAZ2B-H3K14Ac peptide displacement; Potency, µM (series often up to 114 µM), without a hit: at the highest dose activity change, negative = inhibition, hits mostly inhibitors; 360,000 compounds, 4.4% hits; AID 504333; Q9UIF8; also: potency is read from the fitted curve at half-maximal effect; % is scaled to controls: 0 for no effect and ±100 for the full control effect; nearly all actives have a fitted effect of over 60% in size
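Complex of BAZ2B and biotin-H3K14Ac (50 nM apiece) forms over 30 min at RT, then faces library compounds up to 110 uM for another 30 min; AlphaScreen beads added, 20 min dark incubation, luminescence read.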
* marks the source's active call; other numbers are inactive results; ! = repeats disagree; [ ] = another dose, or the depositor's remark. Unless noted, calls follow the shape of the dose curve; as a rule, active = well fitted inhibition curve with a large enough effect; inconclusive = small, poorly fitted or top-dose-only effect; inactive = no such curve, though single readings can be large or run the other way.

For CC12CCC(=O)N1C(C(=O)NCc1ccccc1F)CS2 (centres undefined) the results were HP1b chromo inh -15%, JMJD2A Tudor inh -13%, Six1-Eya2 inh 11, G9a block -21%, CtBP-E1A inh -1 and BAZ2B block 12%.
For CN1CCc2nc3sc(C(=O)Nc4c(F)cccc4F)c(N)c3cc2C1 the results were HP1b chromo inh 26%, JMJD2A Tudor inh -26%, G9a block 16µM* and BAZ2B block -38%.
`Cc1cc(C)c2nc3nc(C)c(C)cc3c(N)c2c1` gave HP1b chromo inh 12%, JMJD2A Tudor inh -2%, Six1-Eya2 inh inconclusive, G9a block 50µM*, CtBP-E1A inh -25 and BAZ2B block -24%.
Screening c1ccc(-c2nc(Sc3ncnc4c3cnn4-c3ccccc3)n[nH]2)cc1 returned G9a block 32µM* and BAZ2B block 4%.
`COc1ccccc1CCC(=O)N1CCN(S(=O)(=O)c2cc(C(F)(F)F)ccc2Cl)CC1` gave HP1b chromo inh 37%, JMJD2A Tudor inh -15%, Six1-Eya2 inh 2, G9a block 8.9µM* and BAZ2B block 0%.
`Cc1c(C)n(CCCN(C)C)c2ncnc(NCc3ccccc3)c12` gave HP1b chromo inh -8%, JMJD2A Tudor inh inconclusive, Six1-Eya2 inh -7, G9a block 79µM*, CtBP-E1A inh -14 and BAZ2B block -21%.
`O=C(OCCO)c1ccccc1O` gave G9a block 25%[59 µM].
`O=C(Nc1cccc(Cl)c1Cl)c1cc(S(=O)(=O)NCc2ccc3c(c2)OCO3)ccc1F` gave HP1b chromo inh -4%, JMJD2A Tudor inh -13%, G9a block 12%[59 µM] and BAZ2B block 5%.
For CN(C)CCCC(=O)c1ccc2c(c1)OCO2 the results were HP1b chromo inh 16%, JMJD2A Tudor inh -12%, Six1-Eya2 inh 16, G9a block -1%[59 µM], CtBP-E1A inh 3 and BAZ2B block 4%.
Screening COc1ccc2nc(C)cc(SCC(=O)N/N=C/c3cccc4ccccc34)c2c1 returned HP1b chromo inh 14%, JMJD2A Tudor inh -21%, Six1-Eya2 inh -2, G9a block 9%[59 µM], CtBP-E1A inh -3 and BAZ2B block 8%.
Screening O=[N+]([O-])c1ccc(CN2CCN(c3ccc(F)cc3)CC2)o1 returned HP1b chromo inh inconclusive, JMJD2A Tudor inh 11µM*, Six1-Eya2 inh 1, G9a block inconclusive, CtBP-E1A inh -2 and BAZ2B block inconclusive.
`Cc1occc1-c1n[nH]c(=S)n1CC(C)C` gave HP1b chromo inh -8%, JMJD2A Tudor inh 5µM*, Six1-Eya2 inh -5, G9a block 4.5µM*, CtBP-E1A inh -9 and BAZ2B block 8%.
`O=C(Nc1ccc(C(=O)O)cc1)/C(=C\C=C\c1ccccc1)NC(=O)c1cccc(Br)c1` gave HP1b chromo inh 7%, JMJD2A Tudor inh -33%, Six1-Eya2 inh -18, G9a block 40µM*, CtBP-E1A inh -5 and BAZ2B block 56µM*.
For COc1cc(/C=C2/SC(=S)N(Cc3ccccc3)C2=O)cc(Cl)c1O the results were HP1b chromo inh inconclusive, JMJD2A Tudor inh 25µM*, Six1-Eya2 inh -1, G9a block 45µM* and BAZ2B block 13µM*.
Screening COc1ccc(/C=C/C(=O)Nc2nc3n(n2)C(c2ccc(F)cc2)C=C(c2ccccc2)N3)cc1 (centres undefined) returned HP1b chromo inh 14%, JMJD2A Tudor inh -17%, G9a block -32%[59 µM] and BAZ2B block -39%.
Screening CC(C)Cc1ccc(C(C)NC(=O)c2ccc(=O)[nH]c2)cc1 (centres undefined) returned HP1b chromo inh 21%, JMJD2A Tudor inh -19%, Six1-Eya2 inh 0, G9a block 4%, CtBP-E1A inh 2 and BAZ2B block -14%.
For N#CC(=C1Nc2ccccc2N1)S(=O)(=O)c1ccccc1 the results were HP1b chromo inh -17%, JMJD2A Tudor inh 25µM*, Six1-Eya2 inh -12, CtBP-E1A inh 17 and BAZ2B block -12%.
For COc1ccc(/C(O)=C/C(=O)C(=O)NNC(=O)C(O)(c2ccccc2)c2ccccc2)cc1 the results were HP1b chromo inh 19%, JMJD2A Tudor inh 79µM*, Six1-Eya2 inh -20, G9a block -18%, CtBP-E1A inh 7 and BAZ2B block -37%.
COc1ccc(C2COc3c(ccc(O)c3OC)C2)c(OC)c1O (centres undefined) was read as G9a block -39%[2.33 µM].
`CCc1cc(C(=O)Nc2ccc(S(=O)(=O)NC3=NCCCCC3)cc2)sc1C` gave HP1b chromo inh -11%, JMJD2A Tudor inh -30%, Six1-Eya2 inh -13, G9a block 40µM*, CtBP-E1A inh -19 and BAZ2B block -24%.
Screening Cc1cccc(N2CCN(C(=O)CCCOc3ccccc3)CC2)c1C returned HP1b chromo inh 124%, JMJD2A Tudor inh 41%, Six1-Eya2 inh 0, G9a block -7%[2.33 µM], CtBP-E1A inh 9 and BAZ2B block 11%.
`COCCn1c(SCC(=O)NNC(=O)Cc2ccccc2)nc2ccccc2c1=O` gave HP1b chromo inh 53%, JMJD2A Tudor inh -5%[11.4 µM], Six1-Eya2 inh -4, G9a block 2% and BAZ2B block -15%.
For COc1ccccc1CNc1nc(-c2ccco2)nn1C(=O)c1ccccc1[N+](=O)[O-] the results were HP1b chromo inh -1%, JMJD2A Tudor inh inconclusive, G9a block 11µM* and BAZ2B block inconclusive.
`COC(=O)c1sc(S(=O)(=O)NCCC(=O)O)c(C(=O)OC)c1C` gave HP1b chromo inh 50%, JMJD2A Tudor inh 1%, Six1-Eya2 inh -2, G9a block inconclusive, CtBP-E1A inh 7 and BAZ2B block -8%.
`O=C(CCc1nc2ccccc2c(=O)[nH]1)Nc1ccc(F)c([N+](=O)[O-])c1` gave HP1b chromo inh 16%, JMJD2A Tudor inh -20%, Six1-Eya2 inh -13, G9a block 40µM*, CtBP-E1A inh -2 and BAZ2B block -25%.
Screening O=C(NCc1ccccn1)C1CCC(=O)N1C1CCCC1 (centres undefined) returned HP1b chromo inh 20%, JMJD2A Tudor inh 79µM*, Six1-Eya2 inh -20 and CtBP-E1A inh -16.
Screening CSCc1c(C(=O)Nc2ccc3c(c2)OCO3)oc2ccccc12 returned HP1b chromo inh -13%, JMJD2A Tudor inh inconclusive, Six1-Eya2 inh -15, G9a block 35µM*, CtBP-E1A inh -16 and BAZ2B block inconclusive.

Screening results: PubChem BioAssay, National Center for Advancing Translational Sciences (NCATS)
